# Source: PubChem BioAssay
# “And” between values parts separate entries of the source, which are not always exact repeats. Equal values may be shown once. Records with an inconclusive call do not appear. Where a structure was tested more than once in an assay, its records may differ in their call. The source made the active and inactive calls. Rule as the data show it, unless noted: active = inhibition above about 80%; inactive = the rest.
# Experiments:
# [1] = growth inhibition of DIPG glioma cells, dose response, cell-based, SU-DIPG-XIII, MIPE4.0, CellTiter-Glo, qHTS (AID 1347061; cut-off not given, nearly all actives have AC50 up to about 37 µM;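 also: cells exposed to compound for 48 hours before readout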); settings: SU-DIPG-XIII viability, CellTiter-Glo ATP luminescence
# [2] = growth inhibition of DIPG glioma cells, dose response, cell-based, JHH-DIPG-1, MIPE4.0, CellTiter-Glo, qHTS (AID 1347062; cut-off not given, nearly all actives have AC50 up to about 27 µM); settings: JHH-DIPG-1 viability, CellTiter-Glo ATP luminescence
# [3] = SU-DIPG-VI glioma cell viability, MIPE4.0 library, CellTiter-Glo luminescence, qHTS (AID 1347066; cut-off not given, nearly all actives have AC50 up to about 30 µM;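 also: cells exposed to compound for 48 hours before readout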); settings: CellTiter-Glo ATP luminescence
# [4] = JHH-DIPG-1 glioma cell viability, MIPE5.0 library, CellTiter-Glo luminescence, qHTS (AID 1347067; cut-off not given, nearly all actives have AC50 up to about 26 µM;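 also: cells exposed to compound for 48 hours before readout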); settings: JHH-DIPG-1 glioma viability, CellTiter-Glo ATP luminescence
# [5] = SU-DIPG-XXV glioma cell viability, MIPE5.0 library, qHTS (AID 1347068; cut-off not given, nearly all actives have IC50 up to about 30 µM)
# [6] = sensitizers of A549 cells to miR-34 induction, primary screen, imaging, A549 dox-inducible miR-34, nuclei and caspase counts (AID 1347080;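 active = compounds whose cell count with miR-34 switched on is under 0.7 times the count with it off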); settings: A549 miR-34 inducible, Hoechst nuclei count, 48 h
# [7] = survival rescue of mitochondrial mutant cells in low glucose, primary screen, MELAS cybrids, Rieske KO mouse fibroblasts, CellTiter-Glo (AID 1508586;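 active = mean z-score across replicates of 1.96 or higher in either the MELAS or the Rieske mutant cell line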;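 also: z relative to plate mean and SD of compound and empty wells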)
# [8] = growth inhibition of DIPG glioma cells, dose response, cell-based, SU-DIPG-XIII, MIPE5.0, CellTiter-Glo, qHTS (AID 1347064; cut-off not given, nearly all actives have AC50 up to about 23 µM); settings: SU-DIPG-XIII viability, CellTiter-Glo ATP luminescence
# [9] = viability loss in pontine glioma line – cell-based, SU-DIPG-XXV, MIPE5.0, CellTiter-Glo, qHTS, dose response (AID 1347065; cut-off not given, nearly all actives have AC50 up to about 26 µM;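 also: cells exposed to compound for 48 hours before ATP readout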); settings: CellTiter-Glo ATP luminescence
# [10] = LFS_MB_P medulloblastoma growth inhibition, cell-based, chromothripsis tumors, cisplatin or BGB combos (AID 1671449); settings: LFS_MB_P medulloblastoma cells;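 also: cells exposed for 96 hours; 0% = vehicle DMSO and 100% = killing by high DMSO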
# [11] = HDN33 neuroblastoma growth inhibition, cell-based, chromothripsis tumors, cisplatin or BGB combos (AID 1671450); settings: HDN33 neuroblastoma cells, stronger effect = higher value;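 also: cells exposed to compound for four days; 0% = vehicle DMSO and 100% = cell killing by high DMSO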
# [12] = ICB984 medulloblastoma cell growth inhibition, synergistic combos for chromothripsis tumors, cisplatin or BGB combos (AID 1671451; call rule not given here;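 also: cells exposed for 96 hours before readout; 0% = vehicle DMSO and 100% = killing by high DMSO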); settings: ICB984 medulloblastoma cells, drug combinations, stronger effect = higher value
# [13] = HTB85 osteosarcoma cell growth inhibition, synergistic combos for chromothripsis tumors, BGB or cisplatin IC20 combos (AID 1671453); settings: HTB85 osteosarcoma cells, drug combinations, stronger effect = higher value;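 also: cells exposed for 96 hours before readout; 0% = vehicle DMSO and 100% = high DMSO killing control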
# [14] = MDA-MB-436 breast carcinoma cell growth inhibition, synergistic combos for chromothripsis tumors, BGB or cisplatin combos (AID 1671458; call rule not given here;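 also: cells exposed for 96 hours; 0% = vehicle DMSO and 100% = killing by high DMSO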); settings: MDA-MB-436 breast carcinoma growth inhibition, drug combinations, stronger effect = higher value
# [15] = growth inhibition of BT084 medulloblastoma cells, cell-based, ICGC_MB145, cisplatin and BGB IC40 combos (AID 1671461); settings: drug combinations, stronger effect = higher value;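 also: cells exposed to drugs for 96 hours; 0% = vehicle DMSO and 100% = high DMSO full killing control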
# [16] = growth inhibition of RCMB18 medulloblastoma cells, cell-based, cisplatin and BGB IC40 combos (AID 1671462); settings: stronger effect = higher value;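 also: cells exposed to compound for four days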
# [17] = growth inhibition of CRL1545 osteosarcoma cells, cell-based, cisplatin and BGB IC20 combos (AID 1671464); settings: stronger effect = higher value;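 also: cells exposed to compound for 96 hours before readout; 0% = vehicle DMSO and 100% = high DMSO killing control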
# [18] = measured here: with BGB IC20 combination, at 0.5 µM
# [19] = measured here: with cisplatin IC20 combination, at 0.5 µM
smiles,measurement,setting,value
c1ccc2c(Oc3nc(Nc4ccc(N5CCOCC5)cc4)c4ncn(C5CCCCC5)c4n3)cccc2c1,outcome,[1],inactive
same,outcome,[2],inactive
same,outcome,[3],inactive
same,AC50,[4],13.2 µM (active)
same,outcome,[5],inactive
same,fold change,"[6]; stronger effect = lower value, cell number ratio, induced over uninduced",0.897 (inactive) and 0.992 (inactive)
same,fold change,[6]; measured here: relative caspase fold change +Dox/-Dox,0.721 and 0.438
same,cell count,"[6]; measured here: total cells with miR-34 induction, stronger effect = lower value",5540 and 6870
same,cell count,[6]; measured here: total cells without miR-34 induction,6180 and 6930
same,z-score,"[7]; MELAS cybrid survival, CellTiter-Glo 48 h, stronger effect = higher value",-0.486 (inactive)
same,z-score,"[7]; Rieske KO mouse fibroblast survival, CellTiter-Glo 72 h",0.0671
C=C1c2cccc(O)c2C(O)=C2C(=O)[C@@]3(O)C(O)=C(C(N)=O)C(=O)[C@@H](N(C)C)[C@@H]3[C@@H](O)[C@H]12,outcome,[1],inactive
same,outcome,[2],inactive
same,outcome,[8],inactive
same,outcome,[9],inactive
same,outcome,[3],inactive
same,outcome,[5],inactive
COCCNCCCn1c(C(=O)CF)c(-c2ccc(C)cc2)c2c(N)ncnc21,outcome,[1],inactive
same,outcome,[2],inactive
same,outcome,[8],inactive
same,outcome,[4],inactive
same,outcome,[5],inactive
O=C(NC[C@H]1CN(c2ccc(N3CCOCC3=O)cc2)C(=O)O1)c1ccc(Cl)s1,outcome,[1],inactive
same,outcome,[2],inactive
same,outcome,[3],inactive
same,outcome,[4],inactive
same,outcome,[5],inactive
Cc1cnc(CNC(=O)c2c(=O)c3ccc(N4CCCN(C)CC4)nc3n3c2sc2ccccc23)cn1,outcome,[1],inactive
same,outcome,[2],inactive
same,outcome,[8],inactive
same,outcome,[9],inactive
same,outcome,[3],inactive
same,outcome,[5],inactive
same,inhibition,"[10]; at 0.5 µM, stronger effect = higher value",-32.6% (inactive) and -19.8% (inactive)
same,inhibition,"[10]; measured here: combination with BGB IC20, at 0.005 µM",-4.81% and -24.5%
same,inhibition,"[10]; measured here: combination with BGB IC40, at 0.005 µM",-1.91% and -28.2%
same,inhibition,"[10]; measured here: combination with BGB IC40, at 0.05 µM",0.537% and -10.1%
same,inhibition,"[10]; measured here: combination with cisplatin, at 0.5 µM, stronger effect = higher value",-27% and -20.6%
same,inhibition,"[10]; measured here: combination with cisplatin, at 5 µM, stronger effect = higher value",126% and 65.2%
same,inhibition,"[11]; BGB combo, at 5 µM",99.9% and 61.4%
same,inhibition,[11]; at 0.5 µM,53.7% (inactive) and 26.5% (inactive)
same,inhibition,"[11]; cisplatin combo, at 5 µM",99.9% and 78%
same,inhibition,[11]; [18],51.6% and 27.6%
same,inhibition,[11]; [19],44.8% and 18.7%
same,inhibition,"[11]; single agent, at 5 µM",99.9% and 80.2%
same,inhibition,"[12]; BGB IC20 combo, at 0.005 µM",94.7% and -37.9%
same,inhibition,"[12]; BGB IC40 combo, at 0.005 µM",92.8% and -33.4%
same,inhibition,"[12]; BGB IC40 combo, at 0.05 µM",102%
same,inhibition,[12]; at 0.5 µM,-35% (inactive) and -18.1% (inactive)
same,inhibition,"[12]; cisplatin combo, at 0.05 µM",102%
same,inhibition,"[12]; cisplatin combo, at 0.5 µM",-48.5% and -27.9%
same,inhibition,"[12]; cisplatin combo, at 5 µM",-21.1% and -37.3%
same,inhibition,"[12]; measured here: 5 uM single agent, at 5 µM",-8.37% and -11.6%
same,inhibition,[13]; at 0.5 µM,6.45% (inactive) and -21.5% (inactive)
same,inhibition,"[13]; measured here: with BGB IC20, at 0.5 µM",2.27% and -44.5%
same,inhibition,"[13]; measured here: with BGB IC20, at 5 µM",100% and 39.1%
same,inhibition,"[13]; measured here: with cisplatin IC20, at 0.5 µM",-0.545% and -23%
same,inhibition,"[13]; measured here: with cisplatin IC20, at 5 µM",99.9% and 26.3%
same,inhibition,"[13]; single agent, at 5 µM",100% and 41.7%
same,inhibition,[14]; at 0.5 µM,29.4% (inactive) and 4.69% (inactive)
same,inhibition,"[14]; measured here: BGB combination, at 0.5 µM",10.6% and -16.3%
same,inhibition,"[14]; measured here: BGB combination, at 5 µM",103% and -17.9%
same,inhibition,"[14]; measured here: cisplatin combination, at 0.5 µM",20.7% and -11.9%
same,inhibition,"[14]; measured here: cisplatin combination, at 5 µM",102% and 14.1%
same,inhibition,[15]; at 0.5 µM,-18.1% (inactive) and -56.2% (inactive)
same,inhibition,"[15]; cisplatin combination, at 0.5 µM",18.1% and -29.3%
same,inhibition,"[15]; cisplatin combination, at 5 µM",108% and 82.2%
same,inhibition,"[15]; measured here: BGB IC40 combination 0.05 uM, at 0.05 µM",77.5% and -15.1%
same,inhibition,"[15]; single agent, at 5 µM",106% and -74.4%
same,inhibition,[16]; at 0.5 µM,85.6% (active) and -19.4% (inactive)
same,inhibition,"[16]; cisplatin combo, at 5 µM",101% and 100%
same,inhibition,"[16]; measured here: BGB IC40 combination, at 0.05 µM",-21.6% and -12.2%
same,inhibition,"[16]; measured here: combination with cisplatin, at 0.5 µM",95.7% and -7.59%
same,inhibition,"[16]; single agent, at 5 µM",101%
same,inhibition,[17]; at 0.5 µM,38.3% (inactive) and -17.2% (inactive)
same,inhibition,[17]; [18],36.7% and -12.7%
same,inhibition,[17]; [19],39% and -19.4%
same,inhibition,"[17]; single agent, at 0.05 µM",2.42% and -7.19%
same,inhibition,"[17]; single agent, at 5 µM",99.9%
